This passage reports growth inhibition results from PubChem BioAssay (NCI).

Assay [1] can be described thus: NCI Yeast Anticancer Drug Screen. Data for the rad50 strain (AID 155).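 Further: 0% = growth of vehicle-only cultures of the same strain.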 Conditions: S. cerevisiae rad50 strain growth inhibition, hits give high values. The procedure, abridged:
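A DNA repair-deficient yeast mutant serves as the test organism; compound-induced growth inhibition is calculated against vehicle-treated cells.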

Assay [2] in a line: NCI Yeast Anticancer Drug Screen. Data for the mec2-1 strain (AID 157). Particulars: S. cerevisiae mec2-1 strain, hits give high values. The procedure, abridged: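 Compounds were applied to mec2-1 yeast cells. Their growth was then compared with that of vehicle-treated cultures to give growth inhibition.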
The nature of assay [3]: NCI Yeast Anticancer Drug Screen. Data for the sgs1 mgt1 strain (AID 161).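 Further: 0% = growth of cultures given vehicle only.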 Particulars: S. cerevisiae sgs1 mgt1 strain, hits give high values. The procedure, abridged:
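Compounds are added to genetically altered yeast, and growth is compared with cultures given vehicle alone to give percent inhibition.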

The nature of assay [4]: NCI Yeast Anticancer Drug Screen. Data for the cln2 rad14 strain (AID 165).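 Further: 0% = growth equal to vehicle treated cultures.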 Conditions: S. cerevisiae cln2 rad14 strain, hits give high values. The procedure, abridged: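 Strain: cln2 rad14 yeast, altered in cell cycle control and DNA damage repair. Read-out: growth inhibition vs vehicle.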
Assay [5] is described as follows: NCI Yeast Anticancer Drug Screen. Data for the bub3 strain (AID 167). Conditions: S. cerevisiae bub3 mutant strain, hits give high values. The method, boiled down:
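Inhibition values come from growth of compound-treated mutant yeast normalised to vehicle-treated controls.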

The nature of assay [6]: NCI Yeast Anticancer Drug Screen. Data for the mlh1 rad18 strain (AID 175). Conditions: S. cerevisiae mlh1 rad18 strain growth inhibition, hits give high values. The procedure, abridged:
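A repair-deficient yeast strain is exposed to test compound, and growth is scored relative to vehicle-treated controls.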

[7] abbreviates: at 5.0 µM (retest, dose inferred, filed as 0.5).
[8] abbreviates: at 50.0 µM (retest, dose inferred, filed as 5.0).

About 79,000 compounds went through this panel and 15% of them were active in at least one assay; those are over-represented in the sample as a whole. Values without a mark were called inactive. The source made the active and inactive calls. No stated cut-off is given here; in the data, active means growth inhibition above about 70%; inactive means the rest.

In the case of `COc1ccc2ccc3c(c2c1)CCC(C(=O)O)C3CC(=O)O` (stereo not given), the growth inhibition is -9% in assay [1] (setting [7]); 9% in assay [1] (setting [8]); 41.9% in assay [1] (at 50.0 µM); -17% in assay [2] (setting [7]); 0% in assay [2] (setting [8]); 97.5% (active) in assay [2] (at 50.0 µM). In addition, the growth inhibition in assay [3] (setting [7]) is -11%; in assay [3] (setting [8]), 12%; in assay [3] (at 50.0 µM) it was 43.6%; in assay [4] (setting [7]), 0%; in assay [4] (setting [8]), 27%; in assay [4] (at 50.0 µM) it was 93.8% (active). Besides, the growth inhibition in assay [5] (setting [7]) was -11%; in assay [5] (setting [8]), 26%; in assay [5] (at 50.0 µM) it was 77.2% (active); in assay [6] (setting [7]), -30%; in assay [6] (setting [8]) it was 35%; in assay [6] (at 50.0 µM), 84% (active).

Regarding `FC(F)(F)c1ccc(Nc2ccc(C(F)(F)F)cc2)cc1`, the growth inhibition in assay [1] (setting [7]) was 9%; in assay [1] (setting [8]) it was 100% (active); in assay [1] (at 50.0 µM) it was 99.6% (active); in assay [2] (setting [7]), -17%; in assay [2] (setting [8]) it was 100% (active); in assay [2] (at 50.0 µM) it was 99.8% (active). Moreover, the growth inhibition in assay [3] (setting [7]) is 12%; in assay [3] (setting [8]) it was 100% (active); in assay [3] (at 50.0 µM) it was 99.6% (active); in assay [4] (setting [7]), -5%; in assay [4] (setting [8]), 100% (active); in assay [4] (at 50.0 µM) it was 99.6% (active). Further, the growth inhibition was -3% in assay [5] (setting [7]); 99% (active) in assay [5] (setting [8]); 99.7% (active) in assay [5] (at 50.0 µM); 12% in assay [6] (setting [7]); 100% (active) in assay [6] (setting [8]); 99.8% (active) in assay [6] (at 50.0 µM).

With `O=C(CC(=O)c1ccccc1)CC(=O)c1cccc(Cl)c1`, the growth inhibition in assay [1] (setting [7]) was -1%; in assay [1] (setting [8]), 87% (active); in assay [1] (at 50.0 µM) it was 81.1% (active); in assay [2] (setting [7]) it was 5%; in assay [2] (setting [8]), 89% (active); in assay [2] (at 50.0 µM), 65%. Also, the growth inhibition was -1% in assay [3] (setting [7]); 87% (active) in assay [3] (setting [8]); 76.2% (active) in assay [3] (at 50.0 µM); -9% in assay [4] (setting [7]); 77% (active) in assay [4] (setting [8]); 18.4% in assay [4] (at 50.0 µM). The growth inhibition in assay [5] (setting [7]) was 8%; in assay [5] (setting [8]) it was 94% (active); in assay [5] (at 50.0 µM), 78.5% (active); in assay [6] (setting [7]), 4%; in assay [6] (setting [8]) it was 93% (active); in assay [6] (at 50.0 µM) it was 85.2% (active).

Consider `CCCCCCCCCCCCCC(=O)CC(=O)c1c(O)cccc1O`, for which the growth inhibition in assay [1] (setting [7]) is 2%; in assay [1] (setting [8]) it was -7%; in assay [1] (at 50.0 µM), -9.1%; in assay [2] (setting [7]) it was -3%; in assay [2] (setting [8]), -1%; in assay [2] (at 50.0 µM), -5.8%. Moreover, the growth inhibition in assay [3] (setting [7]) was 7%; in assay [3] (setting [8]) it was -13%; in assay [3] (at 50.0 µM), -3.9%; in assay [4] (setting [7]), 10%; in assay [4] (setting [8]) it was 12%; in assay [4] (at 50.0 µM), -64.6%. Moreover, the growth inhibition in assay [5] (setting [7]) was -11%; in assay [5] (setting [8]) it was -5%; in assay [5] (at 50.0 µM) it was 7%; in assay [6] (setting [7]) it was 35%; in assay [6] (setting [8]), 17%; in assay [6] (at 50.0 µM), 17.1%.

On to `CN=C1NS(=O)(=O)c2ccccc21`, for which the growth inhibition in assay [1] (setting [7]) was 2%; in assay [1] (setting [8]), 0%; in assay [1] (at 50.0 µM), 15.8%; in assay [2] (setting [7]), 8%; in assay [2] (setting [8]) it was 1%; in assay [2] (at 50.0 µM), -6.15%. Moreover, the growth inhibition in assay [3] (setting [7]) is 4%; in assay [3] (setting [8]) it was -1%; in assay [3] (at 50.0 µM), 3.4%; in assay [4] (setting [7]) it was 0%; in assay [4] (setting [8]) it was 2%; in assay [4] (at 50.0 µM), 19.1%. For the same compound, the growth inhibition in assay [5] (setting [7]) is 11%; in assay [5] (setting [8]) it was 39%; in assay [5] (at 50.0 µM) it was -0.85%; in assay [6] (setting [7]) it was 0%; in assay [6] (setting [8]), 8%; in assay [6] (at 50.0 µM), -2.4%.

Take `C1=CC2C(c3cccc4ccccc34)O[C@H]2O1` (stereo not given in full): the growth inhibition is 39% in assay [1] (setting [7]); 99% (active) in assay [1] (setting [8]); 98.8% (active) in assay [1] (at 50.0 µM); 11% in assay [2] (setting [7]); 99% (active) in assay [2] (setting [8]); 98.5% (active) in assay [2] (at 50.0 µM). The growth inhibition is 13% in assay [3] (setting [7]); 99% (active) in assay [3] (setting [8]); 98.8% (active) in assay [3] (at 50.0 µM); 7% in assay [4] (setting [7]); 98% (active) in assay [4] (setting [8]); 98.8% (active) in assay [4] (at 50.0 µM). Moreover, the growth inhibition in assay [5] (setting [7]) was 3%; in assay [5] (setting [8]) it was 99% (active); in assay [5] (at 50.0 µM), 98.4% (active); in assay [6] (setting [7]), 28%; in assay [6] (setting [8]), 99% (active); in assay [6] (at 50.0 µM) it was 98.3% (active).

`N#Cc1cc([N+](=O)[O-])ccc1NC(=O)/C(=N/N)C(C(=O)c1ccc(Cl)c(Cl)c1)C1OC(=O)c2ccccc21` (stereo not given): the growth inhibition in assay [1] (setting [7]) was 23%; in assay [1] (setting [8]), 23%; in assay [1] (at 50.0 µM) it was 91.8% (active); in assay [2] (setting [7]) it was 11%; in assay [2] (setting [8]), 11%; in assay [2] (at 50.0 µM) it was 92.2% (active). The growth inhibition in assay [3] (setting [7]) is 18%; in assay [3] (setting [8]), 18%; in assay [3] (at 50.0 µM), 91.2% (active); in assay [4] (setting [7]), 1%; in assay [4] (setting [8]) it was 1%; in assay [4] (at 50.0 µM) it was 90.2% (active). Moreover, the growth inhibition in assay [5] (setting [7]) was 11%; in assay [5] (setting [8]), 11%; in assay [5] (at 50.0 µM) it was 92.4% (active); in assay [6] (setting [7]), 5%; in assay [6] (setting [8]), 5%; in assay [6] (at 50.0 µM) it was 92% (active).

For the compound `COCc1ccc([N+](=O)[O-])o1`, the growth inhibition was 17% in assay [1] (setting [7]); 89% (active) in assay [1] (setting [8]); 71.5% (active) in assay [1] (at 50.0 µM); 1% in assay [2] (setting [7]); 35% in assay [2] (setting [8]); 21.6% in assay [2] (at 50.0 µM). Also, the growth inhibition in assay [3] (setting [7]) is 11%; in assay [3] (setting [8]), 76% (active); in assay [3] (at 50.0 µM) it was 78.7% (active); in assay [4] (setting [7]), 6%; in assay [4] (setting [8]) it was 24%; in assay [4] (at 50.0 µM) it was 7.65%. The growth inhibition in assay [5] (setting [7]) was 2%; in assay [5] (setting [8]), 36%; in assay [5] (at 50.0 µM), 1.2%; in assay [6] (setting [7]) it was 17%; in assay [6] (setting [8]) it was 84% (active); in assay [6] (at 50.0 µM) it was 66.2%.

As for `O=C1c2cccc3cccc(c23)C1(Br)Br`, the growth inhibition in assay [1] (setting [7]) is 36%; in assay [1] (setting [8]) it was 99% (active); in assay [1] (at 50.0 µM) it was 68%; in assay [2] (setting [7]), 20%; in assay [2] (setting [8]), 99% (active); in assay [2] (at 50.0 µM) it was 23.4%. For the same compound, the growth inhibition in assay [3] (setting [7]) is 45%; in assay [3] (setting [8]) it was 98% (active); in assay [3] (at 50.0 µM) it was 70.8% (active); in assay [4] (setting [7]), 37%; in assay [4] (setting [8]) it was 95% (active); in assay [4] (at 50.0 µM), 56.1%. Besides, the growth inhibition in assay [5] (setting [7]) was 26%; in assay [5] (setting [8]), 97% (active); in assay [5] (at 50.0 µM) it was 55.6%; in assay [6] (setting [7]), 54%; in assay [6] (setting [8]), 99% (active); in assay [6] (at 50.0 µM), 67.8%.

For `CCCCCCOC(=O)COc1ccccc1`, the growth inhibition was 4% in assay [1] (setting [7]); 2% in assay [1] (setting [8]); 23.6% in assay [1] (at 50.0 µM); 0% in assay [2] (setting [7]); -1% in assay [2] (setting [8]); -0.8% in assay [2] (at 50.0 µM). The growth inhibition in assay [3] (setting [7]) is -1%; in assay [3] (setting [8]) it was 3%; in assay [3] (at 50.0 µM) it was 20.6%; in assay [4] (setting [7]), 5%; in assay [4] (setting [8]), 1%; in assay [4] (at 50.0 µM), 40.8%. Further, the growth inhibition is 24% in assay [5] (setting [7]); 45% in assay [5] (setting [8]); 15.8% in assay [5] (at 50.0 µM); -1% in assay [6] (setting [7]); 0% in assay [6] (setting [8]); 33.7% in assay [6] (at 50.0 µM).
